The list is not random: actives were taken first. Their share in the collection is about 2.8%.
KDM5B inhibitor – inhibitors of human KDM5B histone demethylase | KDM5B demethylase, FDH-coupled NADH fluorescence (FDH is formaldehyde dehydrogenase) | Potency, µM (series often up to 57.7 µM), actives largely listed as inhibitors | 220,000 compounds, 2.6% hits; further: nearly all actives have a fitted effect of over 70% in size
Target sequence (Q9UGL1 whole entry, looked up): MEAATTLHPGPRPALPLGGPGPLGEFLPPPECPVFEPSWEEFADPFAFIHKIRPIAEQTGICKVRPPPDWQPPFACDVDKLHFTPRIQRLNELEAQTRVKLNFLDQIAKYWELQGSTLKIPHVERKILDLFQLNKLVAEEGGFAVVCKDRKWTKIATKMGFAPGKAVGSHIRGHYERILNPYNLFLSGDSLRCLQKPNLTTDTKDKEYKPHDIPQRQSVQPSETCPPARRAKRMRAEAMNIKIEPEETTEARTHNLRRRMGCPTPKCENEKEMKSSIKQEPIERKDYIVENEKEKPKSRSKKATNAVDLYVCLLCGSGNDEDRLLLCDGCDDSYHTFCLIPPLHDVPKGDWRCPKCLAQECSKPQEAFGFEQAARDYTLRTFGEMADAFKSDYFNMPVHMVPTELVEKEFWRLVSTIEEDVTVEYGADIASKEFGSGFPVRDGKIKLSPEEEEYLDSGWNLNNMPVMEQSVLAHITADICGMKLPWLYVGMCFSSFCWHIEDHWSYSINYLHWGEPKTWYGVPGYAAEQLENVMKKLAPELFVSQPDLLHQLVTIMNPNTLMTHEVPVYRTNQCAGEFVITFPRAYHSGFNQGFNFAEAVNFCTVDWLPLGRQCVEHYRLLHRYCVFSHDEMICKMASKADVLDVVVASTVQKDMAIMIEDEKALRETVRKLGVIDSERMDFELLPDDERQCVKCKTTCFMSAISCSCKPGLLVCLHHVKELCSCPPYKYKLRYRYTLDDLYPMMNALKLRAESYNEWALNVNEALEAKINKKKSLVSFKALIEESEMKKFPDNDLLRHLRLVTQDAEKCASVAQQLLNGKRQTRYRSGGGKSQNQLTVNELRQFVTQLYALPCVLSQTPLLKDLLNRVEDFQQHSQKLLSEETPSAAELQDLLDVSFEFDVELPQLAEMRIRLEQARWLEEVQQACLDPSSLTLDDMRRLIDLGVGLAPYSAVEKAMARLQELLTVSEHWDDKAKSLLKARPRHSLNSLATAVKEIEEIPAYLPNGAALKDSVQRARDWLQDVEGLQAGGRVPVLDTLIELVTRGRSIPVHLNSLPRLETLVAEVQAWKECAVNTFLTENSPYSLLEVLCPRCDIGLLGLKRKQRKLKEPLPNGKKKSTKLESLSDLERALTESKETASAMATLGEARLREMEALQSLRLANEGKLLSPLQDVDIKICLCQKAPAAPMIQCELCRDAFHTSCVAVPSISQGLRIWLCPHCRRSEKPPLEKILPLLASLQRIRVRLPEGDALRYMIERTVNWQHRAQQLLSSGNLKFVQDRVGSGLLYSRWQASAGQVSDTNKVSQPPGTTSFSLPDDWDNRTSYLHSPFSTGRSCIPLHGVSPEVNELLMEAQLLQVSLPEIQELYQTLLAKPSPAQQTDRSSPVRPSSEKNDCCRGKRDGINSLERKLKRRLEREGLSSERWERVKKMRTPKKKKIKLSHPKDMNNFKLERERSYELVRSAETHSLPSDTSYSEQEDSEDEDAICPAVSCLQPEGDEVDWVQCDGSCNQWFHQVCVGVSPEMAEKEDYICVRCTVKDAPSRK
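Here, H3K4me3 peptide (12.5 µM in substrate mix) is demethylated by KDM5BΔAP, 200 nM final, after 10 min compound exposure. Formaldehyde product is coupled through FDH (0.25 U/mL in mix) to NADH fluorescence; 30-min ΔRFU feeds dose-response curves.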
HEK293 viab – counter-screen for SNCA expression inhibitors: cell viability | AID 1671193 | 150,000 compounds, 0.12% hits | Potency, µM (doses to about 57.1 µM), usual class: cytotoxic | HEK-293-SNCA-luc viability, GF-AFC fluorescence, 24 h; further: nearly all actives have a fitted effect of over 30% in size
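Cytotoxicity counterscreen: after 24 h compound treatment of genome-edited SNCA-luciferase HEK-293 cells, live-cell protease substrate GF-AFC read by fluorescence after 30 min; activity scaled between DMSO (0%) and medium-only (-100%), curves Hill-fitted.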
SNCA expr inhib – SNCA gene expression inhibition; HEK-293 SNCA-luciferase knock-in, luminescence, 24 h; Potency, µM (top dose mostly 57.2 µM), actives largely listed as inhibitors; 140,000 compounds, 0.17% hits; AID 1671194; further: nearly all actives have a fitted effect of over 45% in size
IP6K1 inhibitor – inhibitors of human IP6K1; Q92551; IP6K1 kinase, ADP-Glo luminescence, 2 h; stronger effect = lower value; activity change, % (series mostly up to about 58 µM); 140,000 compounds, 0.81% hits; in the data active means activity change below about -25%
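ADP-Glo luminescence measures ADP made by human IP6K1 during a 2 h RT reaction with ATP/IP6 (mix at 1.3 mM/130 uM); top library doses 57.5 and 19.1 uM final.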
Large screens that a line does not name were inactive. Unless noted, the call rests on the fitted dose curve; in most records, active means well fitted curve in the direction sought with a large enough effect; inconclusive means small, poorly fitted or top-dose-only effect, or another doubt; inactive means no such curve, though single readings can be large; an effect the other way counts as inactive or inconclusive.

Cc1noc(-c2ccc3c(c2)OCO3)c1C(=O)NCc1cccc(Cl)c1	KDM5B inhibitor 32µM
CCc1noc(-c2ccn3c(CNC(=O)c4ccncc4)nnc3c2)n1	KDM5B inhibitor 25.1µM, SNCA expr inhib inconclusive
O=C(c1ccc(-c2ccco2)cc1)N1CCOc2ccc(CN3CCN(c4ccccn4)CC3)cc2C1	KDM5B inhibitor 28.2µM
CCc1noc(-c2cccn3c(CNC(=O)c4cccc(OC)c4)nnc23)n1	KDM5B inhibitor 22.4µM, SNCA expr inhib inconclusive
COc1ccc(-c2nccn3cc(C(=O)NCc4nc5ccccc5n4C)nc23)cc1	KDM5B inhibitor 7.9µM
Cc1cc(C)cc(C(=O)N2CCN(Cc3nc(N)c4ccccc4n3)CC2)c1	none (no result: HEK293 viab, SNCA expr inhib, IP6K1 inhibitor)
CCC1CC(=O)NC(SC)=C1C#N (stereo not drawn)	none (no result: HEK293 viab, SNCA expr inhib, IP6K1 inhibitor)
O=C1[C@H]2CN(Cc3ccc(F)cc3)C[C@H]2C(=O)N1CCN1CCc2ccccc2C1	KDM5B inhibitor inconclusive
CN(C)c1cccc(C(=O)NCC2CCN(c3cc(-c4ccc(Cl)cc4)[nH]n3)CC2)c1	KDM5B inhibitor 31.6µM
Cc1ccc(Cc2c(C)nc3c(C(=O)N4CCC(Cc5nncn5CC5CC5)CC4)cnn3c2C)cc1	KDM5B inhibitor 28µM
COc1ccc(C(=O)N[C@@H]2CN(c3ccccn3)C[C@H]2CN(C)C)c(OC)c1	KDM5B inhibitor 28.2µM
COc1ccccc1N1CCN(S(=O)(=O)c2c(C)sc3ncn(CC(=O)Nc4ccc(C(F)(F)F)cc4)c(=O)c23)CC1	none
COc1cc(CNc2nccc3c(=O)cc(N4CCOCC4)oc23)cc(OC)c1	KDM5B inhibitor 28µM, HEK293 viab inconclusive
CCS(=O)(=O)N1CCC(Nc2nc3ccccc3o2)CC1	none (no result: HEK293 viab, SNCA expr inhib, IP6K1 inhibitor)
O=C1[C@H](Cc2ccc(O)cc2)N2C(=O)CCN(C(=O)NCc3ccccc3)[C@H]2CN1Cc1cccc2ccccc12	HEK293 viab 24µM, SNCA expr inhib inconclusive (no result: KDM5B inhibitor, IP6K1 inhibitor)
COCCN1C(=O)c2ccccc2C(C(=O)NCc2ccc(Cl)cc2)C12CCCC2 (stereo not drawn)	KDM5B inhibitor 25µM
COc1ccc(-c2ccnc3nc(C(C)C)nn23)c(F)c1	none
CN(C)CCNC(=O)C1(C)CN(Cc2ccccc2)Cc2ccc(Nc3ccccc3)nc21 (stereo not drawn)	SNCA expr inhib inconclusive
Cc1cccc(NS(=O)(=O)c2nnc(NC(=O)c3cccc(C)c3)s2)c1	none
COc1ccc(-c2ccnc3nc(C4CCCO4)nn23)c(F)c1 (stereo not drawn)	KDM5B inhibitor 25.1µM
Cn1nc(C2CCNC2)c2c(C(=O)NCC(F)(F)F)cc(C3CC3)nc21 (stereo not drawn)	KDM5B inhibitor inconclusive
CCCCCn1nc(C(=O)N2CCCC2c2nc3ccccc3s2)c2ccccc2c1=O (stereo not drawn)	none (no result: HEK293 viab, SNCA expr inhib, IP6K1 inhibitor)
CN(C)Cc1nnc(C2CCN(C(=O)c3nc(N)nc4c3CCCC4)CC2)n1C	KDM5B inhibitor 25.1µM
COc1ccc(C(O)Cn2ccn3nc(-c4ccc(C(C)C)cc4)cc3c2=O)cc1 (stereo not drawn)	none
O=C(Cc1ccc(F)cc1)NCc1nnc2cc(-c3nc(C4CC4)no3)ccn12	KDM5B inhibitor 28µM
COCc1nn2c(c1-c1ccccc1)NC(=O)CC2C(=O)Nc1ccccc1OC (stereo not drawn)	none (no result: HEK293 viab, SNCA expr inhib, IP6K1 inhibitor)
C=CCNC(=O)c1cccnc1N1CC2CC(C1)[C@H]1CCCC(=O)N1C2 (stereo partly drawn)	KDM5B inhibitor 25µM
O=C(NCc1ccc(-c2ccc(F)cc2)o1)C1CC(=O)N(Cc2cccnc2)C1 (stereo not drawn)	KDM5B inhibitor 25.1µM
Cc1cc(C)c([S+](=O)([O-])c2nnn3c2nc(N2CCC(F)CC2)c2ccccc23)c(C)c1	KDM5B inhibitor 79.4µM
CC(C)c1ccc(CN(c2ccc3nnc(C(F)(F)F)n3n2)C2CC2)cc1	none (no result: HEK293 viab, SNCA expr inhib, IP6K1 inhibitor)
Cc1cc2c(-c3ccccc3O)nc(-c3c(C)noc3C)cc2[nH]1	KDM5B inhibitor 35µM, HEK293 viab inconclusive
COc1cc(Cl)ccc1C(=O)N[C@@H]1CN(c2ccncn2)C[C@H]1CN(C)C	none
CC1(COc2ccc3[nH]ccc3c2)COc2ccc(C(=O)NCc3ccco3)cc2N1 (stereo not drawn)	KDM5B inhibitor inconclusive
Cn1nnnc1SCC(=O)N1N=C(c2cc3ccccc3o2)CC1c1ccco1 (stereo not drawn)	none (no result: HEK293 viab, SNCA expr inhib, IP6K1 inhibitor)
COc1cccc(-c2cc3c(=O)n(CCNC(=O)c4ccccc4)ccn3n2)c1	none
O=C(Nc1cccc2ccccc12)O[C@@H]1CO[C@H]2[C@@H]1OC[C@@H]2NCC1CCCCC1	KDM5B inhibitor inconclusive, SNCA expr inhib inconclusive
COc1ccc(C(=O)NC(CC(=O)O)c2ccc(C(C)(C)C)cc2)cc1 (stereo not drawn)	none (no result: HEK293 viab, SNCA expr inhib, IP6K1 inhibitor)
O=[N+]([O-])/C(=C(\Sc1ccc(Cl)cc1)c1ccccc1)c1ccccc1	none (no result: HEK293 viab, SNCA expr inhib, IP6K1 inhibitor)
Cc1ccc(C)c(Nc2nnc(-c3ccc(C)c(S(N)(=O)=O)c3)c3ccccc23)c1	none (no result: HEK293 viab, SNCA expr inhib, IP6K1 inhibitor)
COCCN1C(=O)c2cccn2CC1CNC(=O)c1ccc(-n2c(C)ccc2C)cc1 (stereo not drawn)	none (no result: KDM5B inhibitor)
NCCC(=O)Nc1cc(F)ccc1F	none (no result: HEK293 viab, SNCA expr inhib, IP6K1 inhibitor)
COCCN1C(=O)CS(=O)C12CCN(C(=O)c1cccc3[nH]ccc13)CC2 (stereo not drawn)	KDM5B inhibitor 28µM
CCC(C(=O)NCc1nnc2ccc(-c3ccccc3)nn12)c1ccccc1 (stereo not drawn)	KDM5B inhibitor 22µM
O=C1Nc2ccc(/C=C/c3ccccc3)cc2C(=O)N2CC[C@H](NS(=O)(=O)c3cccs3)[C@@H]12	KDM5B inhibitor 31.6µM, SNCA expr inhib inconclusive
CN(C)c1cc(=O)c2ccnc(-c3ccccc3Oc3ccccc3)c2o1	KDM5B inhibitor 35µM
O=C(Cc1c[nH]c2ncc(-c3ccccc3)cc12)NCCc1ccccc1	none
O=C(c1ccccc1C(F)(F)F)N1CCc2nc3cc[nH]n3c(=O)c2C1	KDM5B inhibitor 32µM
Cc1cn2nc(C(=O)NCc3cccc(Cl)c3)cc2c(N2CCCC2)n1	KDM5B inhibitor 25µM, SNCA expr inhib inconclusive
CC1(C(=O)NC2CCC2)CN(Cc2ccccc2)Cc2ccc(N3CCOCC3)nc21 (stereo not drawn)	KDM5B inhibitor 35.5µM, HEK293 viab inconclusive
Cc1ccccc1CNC(=O)c1cc2cn(C(C)C)cc2s1	KDM5B inhibitor 17.8µM
COCCN1C(=O)c2ccccc2C(C(=O)NCCc2ccccc2)C12CCCC2 (stereo not drawn)	none
O=C(NCc1ccc(C(F)(F)F)cc1)C1(c2ccc(Cl)cc2)CCOCC1	none (no result: KDM5B inhibitor, HEK293 viab, SNCA expr inhib)
CCCNC(=O)CCc1ccnc(N2CCCC2)c1	KDM5B inhibitor 22.4µM
CCc1nn(-c2ccc(OC)cc2)c(Oc2ccccc2F)c1CCC(=O)NC(C)C	none

Bioassay records deposited in PubChem BioAssay by National Center for Advancing Translational Sciences (NCATS).
